Source: PubChem BioAssay (National Center for Advancing Translational Sciences (NCATS))
Rab9 prom act = Rab9 promoter activation; AID 485297; Huh7 Rab9 promoter-luciferase reporter, luminescence, 24 h; Potency, µM (titrated, usually from 9.22 µM), for inactives: top-dose activation, negative = inhibition, most hits filed as activators; 320,000 compounds, 2.8% hits; also: % of control where 0% means no effect; nearly all actives have a fitted effect of over 60% in size
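Measured in stably transfected Huh7 cells bearing a Rab9 promoter–luciferase construct: 24 h compound treatment at 37 °C, followed by luminescence detection.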
ELG1 genotoxic = induces genotoxicity in HEK293T cells with luciferase-tagged ELG1; HEK293T ELG1-luciferase reporter, luminescence, 16 h; Potency, µM (doses to about 46 µM), inactives show top-dose activity change, positive = activation, most hits filed as activators; 330,000 compounds, 1.3% hits; also: % of control where 0% means no effect; nearly all actives have a fitted effect of over 60% in size
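Genotoxic stress is detected as increased luminescence from luciferase-tagged ELG1 in HEK293T cells, measured with ONE-Glo after a 16 hr treatment at 37 °C.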
FLuc modulator = counter-screen for miR-21 project: firefly luciferase inhibitors or activators. P08659. purified FLuc, Km substrates, luminescence inhibition. Potency, µM (highest dose often 57.5 µM), for inactives: top-dose activity change, negative = inhibition, actives largely listed as inhibitors. 360,000 compounds, 6.9% hits. AID 588342;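 also: plate controls were vehicle for no effect and reference inhibitor for full effect; nearly all actives have a fitted effect of over 55% in size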
Target sequence (P08659 whole entry, looked up): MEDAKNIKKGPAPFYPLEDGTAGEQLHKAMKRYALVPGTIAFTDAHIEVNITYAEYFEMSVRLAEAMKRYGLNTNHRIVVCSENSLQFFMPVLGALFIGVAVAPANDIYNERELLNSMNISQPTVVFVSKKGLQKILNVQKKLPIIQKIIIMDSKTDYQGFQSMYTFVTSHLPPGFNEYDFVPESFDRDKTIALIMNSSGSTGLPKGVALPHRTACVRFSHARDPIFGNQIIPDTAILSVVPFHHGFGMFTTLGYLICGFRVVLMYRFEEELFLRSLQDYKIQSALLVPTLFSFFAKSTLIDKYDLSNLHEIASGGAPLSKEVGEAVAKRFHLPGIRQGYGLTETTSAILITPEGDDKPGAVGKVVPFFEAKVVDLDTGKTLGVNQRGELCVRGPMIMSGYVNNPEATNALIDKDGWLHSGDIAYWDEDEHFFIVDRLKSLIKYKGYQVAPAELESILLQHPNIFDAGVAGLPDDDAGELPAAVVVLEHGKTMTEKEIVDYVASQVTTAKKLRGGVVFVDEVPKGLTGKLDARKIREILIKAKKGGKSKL
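Purified P. pyralis luciferase (10nM final) with 10uM D-luciferin and 10uM ATP (Km levels) in 50mM Tris acetate pH 7.5, 10mM Mg acetate, 0.01% Tween-20, 0.05% BSA; qHTS 6-point titration, ~60 µM downward; luminescence read.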
NPC1 promoter act = activators of NPC1 promoter; Potency, µM (doses to about 9.22 µM), for the others: top-dose activation, actives largely listed as activators; Huh7 NPC1 promoter luciferase reporter, 24 h; AID 485313; 320,000 compounds, 2.4% hits; also: % of control where 0% means no effect; nearly all actives have a fitted effect of over 60% in size
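Quantitative HTS used a cell-based reporter: Huh7 cells stably bearing the NPC1 promoter upstream of luciferase were treated with compounds for 24 h, and promoter activation was read as luminescence.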
ELG1 repair inh = ELG1-dependent DNA repair inhibition; Potency, µM (series often up to 46.1 µM), for the others: at the highest dose activity change, negative = inhibition, actives largely listed as inhibitors; 330,000 compounds, 2.3% hits; HEK293T ELG1-luciferase reporter, luminescence, 16 h; DNA damage induced by 5-fluorouridine; also: % is scaled to controls: 0 for no effect and ±100 for the full control effect; nearly all actives have a fitted effect of over 55% in size
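Reporter activity after DNA damage by 5-fluorouridine is monitored. Compound-treated cells incubate 16 hr at 37 °C, then ONE-Glo is added for 30 min before luminescence reading.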
SMN2 splice up = increases expression of the SMN2 splice variant; AID 1458; HEK293 SMN2-luciferase splicing reporter, luminescence, 30-36 h; Potency, µM (doses to about 46.1 µM), for inactives: top-dose activity change, positive = activation, usual class: activators; 210,000 compounds, 2.8% hits; also: % of control where 0% means no effect; nearly all actives have a fitted effect of over 55% in size
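HEK293 cells carry an SMN2 […]–luciferase reporter in which exon 7 inclusion puts luciferase in frame. Cells were plated 10-12 h before compound addition, then incubated 30-36 h at 37C. ONE-Glo luminescence was read; sodium butyrate at 4.5 mM final served as control.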
Starred values were filed as active, the others as inactive; ? = inconclusive; / = not tested or not shown; [ ] = dose if it differs, or a comment. In the library only some 9.2% were active in any assay of this set; here they are far more common. Calls follow the shape of the dose curve; as a rule, active = well fitted curve in the direction sought with a large enough effect; inconclusive = small, poorly fitted or top-dose-only effect, or another doubt; inactive = no such curve, though single readings can be large; an effect the other way counts as inactive or inconclusive. Potency is read from the fitted curve at half-maximal effect.

SMILES	Rab9 prom act	ELG1 genotoxic	FLuc modulator	NPC1 promoter act	ELG1 repair inh	SMN2 splice up
COc1ccc(NC(=O)Nc2ccc3nccnc3c2)cc1	0.398µM*	13.0%	4.26µM*	3.16µM*	?	?
CCOc1cccc(/C=N/NC(=S)Nc2cc(S(=O)(=O)N3CCOCC3)ccc2N2CCOCC2)c1O	-22.5%	-1.9%	?	-16.7%	5.8µM*	-82.9%
Cc1cc(C)nc(N/N=C/c2sccc2C)n1	4.2%	12.9%	?	9.5%	?	?
Cc1cc(NC(=O)Nc2cccc(Cl)c2)n(-c2ccccn2)n1	-0.1%	-1.4%	?	0.0%	16.4µM*	/
Cc1ccc2c(CN3CCN(C(=O)c4ccc(Br)cc4)CC3)cc(=O)oc2c1	/	/	-1.3%	/	/	5.0%
O=C(Nc1nc2ccsc2c(=O)s1)c1ccco1	?	?	15.1µM*	?	?	/
O=C(NC(=S)Nc1ncc(Br)cc1Br)c1cncc(Br)c1	/	/	?	/	/	-35.1%
N#Cc1ccc(CN2CCC3(CCNCC3)CC2)cc1	/	/	/	/	/	-14.9%
COC(=O)c1[nH]c2cc(OC)c(OC)cc2c1NC(=O)c1cccc(OC)c1	13.3%	-1.3%	5.36µM*	15.3%	?	-12.9%
O=C(COC(=O)c1ccccc1Br)Nc1ccc(F)cc1	7.3%	?	19µM*	-1.5%	?	11.3%
Cc1c(C(=O)OC(C)C)sc(N)c1C(=O)OC(C)C	26.7%	11.3%	21.3µM*	19.8%	?	23.9%
CC(C)(C)c1ccc(-c2nnc(N)o2)cc1	2.82µM*	?	6.01µM*	2.82µM*	?	/
O=C(NNc1nc2ccccc2o1)c1ccccc1	0.794µM*	16.1%	2.69µM*	?	?	/
O=C(COC(=O)c1ccc(-n2cnnn2)cc1)Nc1cc(Cl)ccc1F	1.9%	-1.4%	5.0%	-7.8%	28.1%	/
O=C(c1csnn1)N1CCC2(CCN(Cc3cc(C(F)(F)F)cc(C(F)(F)F)c3)CC2)CC1	/	/	/	/	/	-13.4%
Cn1c(-c2ccc(N)cc2)nc2ccccc21	3.98µM*	?	19µM*	?	?	/
CCOC(=O)C1CCN(Cc2nnnn2CCc2ccccc2)CC1	1.58µM*	?	?	3.98µM*	?	/
O=C(O)c1cccc(N2C(=O)C3CC=CCC3C2=O)c1 (stereo not given)	-2.1%	1.5%	1.3%	-2.4%	-5.3%	-1.0%
Cc1ccc2nc(COC(=O)c3cnccn3)cc(=O)n2c1	/	3.9%	/	/	25.7%	/
CCOC(=O)c1c(C)n(-c2ccccc2)c2ccc(OC(=O)c3ccccc3)cc12	/	/	-8.5%	/	/	-33.4%
COc1ccc2c(c1)c1c(c(=O)n(-c3ccccc3C)c(=O)n1CC(=O)N1CCCC1)n2C	/	/	-6.2%	/	/	/
Cc1ccc(NC(=O)CN2C(=O)CCc3ccccc32)cc1C	/	/	23.9µM*	/	/	/
Cc1cc(=O)c(C(=O)O)nn1-c1ccc(Cl)cc1	-3.1%	-0.2%	-0.1%	-0.6%	0.1%	/
COc1cccc(C2=CC(c3cccc(OC)c3OC(F)F)n3nnnc3N2)c1 (stereo not given)	-5.2%	-6.8%	-3.9%	7.9%	?	-16.0%
Cc1nc(Nc2ccccc2F)c2oc3ccccc3c2n1	-5.1%	4.2%	?	19.7%	29.3%	/
SMILES	Rab9 prom act	ELG1 genotoxic	FLuc modulator	NPC1 promoter act	ELG1 repair inh	SMN2 splice up
COC(=O)c1ccc(NC(=O)Cc2ccccc2)cc1	2.51µM*	?	15.1µM*	3.98µM*	?	9.3%
COC(=O)c1ccc2c(c1)N(Cc1nc(-c3cccc(C)c3)oc1C)C(=O)C1CCCN21 (stereo not given)	2.3%	8.9%	-1.3%	0.5%	3.7%	10µM*
Cc1ccc(-n2nnnc2SCC(=O)Nc2ccc(N3CCN(C)CC3)cc2)c(C)c1	-10.9%	-1.4%	-2.2%	6.3%	12.6%	/
COc1ccc(C(=O)c2ccc(CC(=O)O)s2)cc1	-2.6%	2.2%	12µM*	-3.1%	15.5%	-7.1%
CN(c1ccccc1)S(=O)(=O)c1ccc(Cl)nc1	-0.5%	0.0%	-0.9%	-5.9%	8.6%	22.5%
O=C1c2ccccc2CN1c1ccccc1	2µM*	?	16.9µM*	?	?	/
COc1ccc(Cl)cc1NC(=O)COC(=O)C1CCCCC1	0.1%	1.1%	15.1µM*	-2.7%	-7.5%	/
Cc1cccc(N2CCN(C(=O)NC3CCCCC3)CC2C)c1 (stereo not given)	-4.3%	-5.3%	1.6%	-4.0%	-23.8%	/
Nc1ccc2oc(-c3ccc4nc[nH]c4c3)nc2c1	?	?	1.9µM*	?	?	12.6µM*
CC(=O)c1ccc(S(=O)(=O)N2CCC(NC(=O)c3ccccc3)CC2)cc1	0.3%	-7.9%	0.7%	2.0%	?	/
CC1(C)CC(=O)c2cnc(N3CCN(c4ccccc4)CC3)nc2C1	-8.0%	-5.7%	-13.3%	-4.5%	-1.6%	-55.2%
Cn1c(=O)cc(C(=O)N/N=C/c2ccc(Cl)cc2)[nH]c1=O	-4.9%	-2.5%	12µM*	-3.4%	2.5%	/
CC(C)(C)c1ccc(-c2nc(C#N)c(NCc3cccnc3)o2)cc1	?	?	10.7µM*	9.7%	12.4%	-17.9%
Cc1ccc(C(=O)N/C(=C\c2ccccc2)C(=O)OCc2ccccc2)cc1	?	?	15.1µM*	?	?	20µM*
CCOc1ccccc1NC(=O)c1cc2ccccc2oc1=O	1.12µM*	9.0%	-17.2%	3.16µM*	7.8%	/
CCOc1ccccc1NC(=O)Cn1nnc2sc(-c3ccccc3)cc2c1=O	/	/	-12.5%	/	/	2.3%
COc1cc(C=O)ccc1OCCOc1ccccc1[N+](=O)[O-]	-3.7%	10.9%	21.3µM*	-1.3%	?	16.6%
O=C(COC(=O)c1cc(S(=O)(=O)N2CCCC2)ccc1O)Nc1ccc(F)cc1F	/	-0.3%	/	/	2.6%	/
CCNc1ccc(Br)cc(C(=O)/C=C/c2c(Cl)cccc2Cl)c1=O	0.8%	-7.7%	0.3%	-0.3%	?	-109.9%
CC(=O)c1cc2c(cc1NC(=O)c1ccc(Cl)cc1)OCCO2	-2.4%	17.9%	-3.8%	-1.3%	?	/
CCc1ccccc1N(CC)C(=O)c1c(C)oc2ncnc(N3CCOCC3)c12	/	/	24.7%	/	/	/
